Test systems include T-47D breast; MDA-MB-435 melanoma; SW-620 colon; MCF7 breast; HCT-116 colon; HCC-2998 colon; KM12 colon; MDA-MB-468 breast; BT-549 breast.
What all share (assay): NCI-60 one-dose screen, 48 h (100 = growth as untreated, 0 = no growth, -100 = all killed)
Common to all, as to settings: 10 µM unless noted

This is part of a sample that, as a whole, favours compounds with a hit. Of some 83,000 tested, about 20% had one in any assay.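 Negative percent growth values reflect cell death: -40 means 40% of the cells present at the start died, and -100 means all died.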 Values without a mark were called inactive. Calls of active or inactive are those of the source. How the source made its calls: active means growth percent below 10; inactive means the rest.

Consider `Cc1ccc(/C=C/C(=O)c2ccc(S(=O)(=O)NCCNc3nc(N(C)C)nc(N4CCOCC4)n3)cc2)cc1`, for which the growth in the experiment with T-47D breast was 69.6%; with MDA-MB-435 melanoma, 74.8%; in the experiment with SW-620 colon it was 29.1%; in the experiment with MCF7 breast it was 7.32% (active); in the experiment on HCT-116 colon it was -21.6% (active); with HCC-2998 colon it was 114%. For the same compound, the results for the growth in the experiment on KM12 colon and with MDA-MB-468 breast were 21.1% and 67.3%, respectively.
For the compound `c1n[nH]cc1-c1nc2ccc3[nH]ncc3c2c2c1CC1(CC2)COC1`, the growth was 26.8% in the experiment with T-47D breast; 30.7% in the experiment on MDA-MB-435 melanoma; 8.89% (active) in the experiment on SW-620 colon; 62.4% in the experiment on MCF7 breast; 15.4% in the experiment with HCT-116 colon; 60.4% with HCC-2998 colon. Also, the growth with KM12 colon is 56.7%; in the experiment on MDA-MB-468 breast, -24.5% (active).
Regarding `C=CCSc1nnc(-c2c(C)nc3sccn23)o1`, the growth is 79.4% with T-47D breast; 101% in the experiment with MDA-MB-435 melanoma; 97% in the experiment with SW-620 colon; 70.8% in the experiment on MCF7 breast; 94% with HCT-116 colon; 110% with HCC-2998 colon. Moreover, the growth in the experiment with KM12 colon is 101%; with MDA-MB-468 breast, 5.74% (active).
Take `COc1ccc(N=Nc2c(N)nn3c(-c4cc5ccccc5oc4=O)ccnc23)cc1`: the growth is 53.2% in the experiment on T-47D breast; 75.5% with MDA-MB-435 melanoma; 31.3% with SW-620 colon; 29% with MCF7 breast; 37.9% with HCT-116 colon; 38.1% in the experiment on HCC-2998 colon. Further, the growth is 51.1% with KM12 colon and 24.7% with MDA-MB-468 breast.
Regarding `COc1ccc(NC(=O)Cn2c(/C=C/c3ccc([N+](=O)[O-])cc3)nc3ccccc3c2=O)cc1`, the growth is 56.1% in the experiment with T-47D breast; 84.2% with MDA-MB-435 melanoma; 70.5% with SW-620 colon; 73.9% in the experiment with MCF7 breast; 35.6% in the experiment on HCT-116 colon; 67.5% with HCC-2998 colon. The growth was 82.7% in the experiment on KM12 colon and 52% in the experiment with MDA-MB-468 breast.
Consider `C#CCN(C)CCCOc1ccc(N(C)C(=O)c2cc(C(C)C)c(O)cc2O)cc1Cl`, for which the growth in the experiment on T-47D breast was 11%; in the experiment on MDA-MB-435 melanoma it was 4.66% (active); in the experiment with SW-620 colon, 12.2%; in the experiment with MCF7 breast, 7.62% (active); in the experiment with HCT-116 colon, 7.57% (active); in the experiment with HCC-2998 colon, -38.4% (active). In addition, the results for the growth with KM12 colon and in the experiment on MDA-MB-468 breast were 5.69% (active) and -30.8% (active), respectively.
For the compound `Cc1ccc(C(=O)Nc2cc(-n3ccnc3C)cc(C(F)(F)F)c2)cc1C#Cc1cnc2cccnn12`, the growth in the experiment on T-47D breast is 0.344% (active); with BT-549 breast, -22.7% (active); in the experiment on MDA-MB-435 melanoma, 3.5% (active); in the experiment on MCF7 breast, 0.633% (active); in the experiment on HCT-116 colon, -41.3% (active); in the experiment with HCC-2998 colon, -48.7% (active). Further, the growth with KM12 colon was 3.67% (active); in the experiment on MDA-MB-468 breast, -20.6% (active).
`Fc1ccccc1CNc1nc(SCCN2CCOCC2)nc2c1cnn2CC(Cl)c1ccc(Br)cc1` (stereo unspecified): the growth with T-47D breast was 14.2%; in the experiment with MDA-MB-435 melanoma, 29.6%; in the experiment with SW-620 colon, -51% (active); in the experiment on MCF7 breast, 21.3%; in the experiment on HCT-116 colon, 26.1%; in the experiment on HCC-2998 colon it was 21.4%. Further, the figures for the growth in the experiment on KM12 colon and in the experiment on MDA-MB-468 breast were 8.13% (active) and 22.1%, respectively.
Turning to `COc1ccc(-c2cc(-c3cc(OC)c(OC)c(OC)c3)[nH]c(=O)c2C#N)cc1`, the growth was 34.6% in the experiment on T-47D breast; 73.6% in the experiment on MDA-MB-435 melanoma; 93.4% in the experiment on SW-620 colon; 86.2% with MCF7 breast; 34.7% with HCT-116 colon; 67.1% in the experiment with HCC-2998 colon. Also, the growth in the experiment on KM12 colon was 75.8%.
In the case of `NNc1ncnc2sc3c(c12)CCN(Cc1ccccc1)C3`, the growth is 24.8% with T-47D breast; 55% in the experiment with BT-549 breast; 77.7% with MDA-MB-435 melanoma; 9.55% (active) with MCF7 breast; 42.6% with HCT-116 colon; 52.1% in the experiment with HCC-2998 colon. For the same compound, the growth in the experiment on KM12 colon was 53.8%; in the experiment on MDA-MB-468 breast, 13.2%.
For the compound `NS(=O)(=O)c1ccc(N2N=C(c3ccc(NC(=O)Nc4ccccc4)cc3)CC2c2ccc(Br)cc2)cc1` (stereo unspecified), the growth with T-47D breast is -73.8% (active); in the experiment on BT-549 breast, -81.1% (active); with MDA-MB-435 melanoma it was -93.8% (active); in the experiment with MCF7 breast, -79.1% (active); in the experiment on HCT-116 colon, -68.1% (active); in the experiment with HCC-2998 colon it was -100% (active). Besides, the growth in the experiment with KM12 colon was -15.7% (active); with MDA-MB-468 breast, -95% (active).
On to `C/C(=N\Nc1ccc(C(=O)O)cc1)c1cnn(-c2cc(=O)[nH]c3ccc(C)cc23)c1C`, for which the growth in the experiment with T-47D breast was 98.9%; in the experiment with MDA-MB-435 melanoma it was 101%; in the experiment with SW-620 colon it was 110%; in the experiment with MCF7 breast, 90.4%; with HCT-116 colon it was 95.2%; with HCC-2998 colon, 108%. For the same compound, the growth in the experiment with KM12 colon is 99.9%; in the experiment with MDA-MB-468 breast, 83.2%.
`NC(=Nc1ccc(OCCCCCCCCn2cnnn2)cc1)c1ccccc1`: the growth in the experiment on T-47D breast is 45.6%; with BT-549 breast it was 18.9%; in the experiment with SW-620 colon it was 22.5%; in the experiment with MCF7 breast, 13.4%; in the experiment with HCT-116 colon, 15.2%; in the experiment on HCC-2998 colon, 17.1%. Moreover, the results for the growth in the experiment on KM12 colon and in the experiment with MDA-MB-468 breast were 10.5% and 20.9%, respectively.
Turning to `COc1ccc2[nH]cc(-c3cc(N)n4nc(-c5c[nH]c6ccccc56)cc4n3)c2c1`, the growth in the experiment on T-47D breast was -21.8% (active); with MDA-MB-435 melanoma, -79% (active); in the experiment on SW-620 colon, -70.4% (active); with MCF7 breast, -81.6% (active); in the experiment on HCT-116 colon, -82.1% (active); in the experiment on HCC-2998 colon it was -76.2% (active). Also, the figures for the growth in the experiment on KM12 colon and in the experiment with MDA-MB-468 breast were -48.8% (active) and -67.8% (active), respectively.
As for `COc1cc(/C=N/NC(=O)c2ccc(OCc3nc4ccc(Cl)cc4[nH]3)cc2)cc(OC)c1OC`, the growth in the experiment with T-47D breast was 7.17% (active); in the experiment on MDA-MB-435 melanoma it was 37.7%; in the experiment on SW-620 colon, 40.8%; in the experiment on MCF7 breast it was 18.3%; with HCT-116 colon, 22.8%; in the experiment on HCC-2998 colon, 61.2%. Further, the results for the growth with KM12 colon and in the experiment on MDA-MB-468 breast were 43.3% and 43.4%, respectively.
On to `CC(C)(C)C(=O)C1CC(C#N)=C2C=Cc3c(ccc4ccccc34)N21` (stereo unspecified), for which the growth in the experiment with T-47D breast is 72.8%; with MDA-MB-435 melanoma, 97.9%; in the experiment on MCF7 breast, 63%; in the experiment on HCT-116 colon, 93.1%; in the experiment on HCC-2998 colon, 99.7%; with KM12 colon, 97%. The growth with MDA-MB-468 breast is 96.2%.

Values taken from PubChem BioAssay (NCI).
